# Source: PubChem BioAssay
# Compounds with a hit are over-represented: about 3.4% of the library has one in this group of screens.
# GPR151 activ: activates the human receptor GPR151; hit rate 1% among 650,000; PathHunter beta-arrestin GPR151 cells, luminescence; activation, % at 11.2 µM; Q8TDV0; in the data active = activation above about 4.9%;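 also: 0% = median of compound wells and 100% = cells with positive control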
# Target sequence (Q8TDV0 whole entry, looked up): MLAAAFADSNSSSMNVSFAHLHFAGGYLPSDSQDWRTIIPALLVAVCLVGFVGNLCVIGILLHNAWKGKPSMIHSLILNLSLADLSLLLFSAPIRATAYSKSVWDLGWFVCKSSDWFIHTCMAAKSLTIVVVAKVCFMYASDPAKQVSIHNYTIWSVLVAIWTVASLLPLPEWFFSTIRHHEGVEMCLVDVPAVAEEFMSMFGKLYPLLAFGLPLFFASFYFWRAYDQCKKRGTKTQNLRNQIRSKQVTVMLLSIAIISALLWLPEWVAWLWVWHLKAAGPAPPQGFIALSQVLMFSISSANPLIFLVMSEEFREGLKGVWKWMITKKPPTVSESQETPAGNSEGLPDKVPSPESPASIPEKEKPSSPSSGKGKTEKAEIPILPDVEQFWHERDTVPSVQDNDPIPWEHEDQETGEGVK
# FBW7 act: human FBW7 E3 ligase activation, primary screen. AID 1259310. normalized activity (activation), % at 26.1 µM. AlphaScreen FBW7–phospho-cyclin E peptide binding, activator screen. hit rate 0.13% among 650,000; in the data active = normalized activity above about 1.9%;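 also: purified mutant Fbw7 with reduced substrate affinity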
# MITF primary: inhibitors of human MITF; O75030; AID 1259374; hit rate 0.91% among 650,000; AlphaScreen MITF homodimerization, bead proximity signal; inhibition, % at 2.6 µM; in the data active = inhibition above about 50%;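 also: 0% = vehicle wells with protein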
# TEAD-YAP inh: TEAD-YAP interaction inhibition. HEK-TIYL cells, TEAD-Gal4/YAP UAS-luciferase luminescence. inhibition, % at 9.12 µM. hit rate 1.4% among 640,000; in the data active = inhibition above about 32%;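 also: 0% = median of test compound wells and 100% = reference inhibitor wells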
# * = called active by the depositor.
SMILES,GPR151 activ,FBW7 act,MITF primary,TEAD-YAP inh
O=C(c1nc2ccccc2s1)C1CCN(C(=O)Cn2cnc3ccccc3c2=O)CC1,0.0,0.0,5.0,-1.6
Cc1cc([N+](=O)[O-])ccc1-c1ccc(/C=N/c2ncn[nH]2)o1,-1.5,-0.2,-0.3,9.8
COc1cc(NC(=O)CCc2c(C)nc3nc(CN)nn3c2C)cc(OC)c1,-1.1,-0.1,1.2,-1.6
O=C(C1CCCN(S(=O)(=O)c2ccccc2[N+](=O)[O-])C1)N1CCCCC1 (configuration not stated),1.2,-0.1,1.3,-12.5
Cc1ccc(C(=O)O/N=C(\N)c2ccc([N+](=O)[O-])cc2)c(C)c1,-0.6,-0.2,-7.5,-9.3
Nc1ccc(Oc2cccc(-c3ccc(N)cc3)c2)cc1,-0.1,-0.1,6.2,45.8*
CCc1ccc2c(c1)/C(=c1/sc3n(c1=O)CN(c1cccc(C(=O)O)c1)CN=3)C(=O)N2,-0.7,3.9*,2.8,-0.8
Cc1cc(C(=O)CSc2nc3ccccc3[nH]2)c(C)n1CC1CCCO1 (configuration not stated),-0.1,0.0,9.9,40.2*
c1cnc2c(-c3cnc4c(Nc5ccc6[nH]ccc6c5)nccn34)cccc2c1,0.0,-0.7,6.8,54.8*
O=C(NCCOc1ccccc1)c1csc(Nc2cccnc2)n1,0.8,0.0,-10.9,1.7
CS(=O)(=O)N1CCN(c2cc(-c3ccccc3)ncn2)CC1,1.1,-0.1,1.1,4.3
CN1CCN(S(=O)(=O)c2cn(C)c(=O)n(C)c2=O)CC1,0.9,0.1,1.4,6.1
COc1ccc(CC(=O)Nc2cc(Nc3ccccc3NC(C)=O)c(C(F)(F)F)cn2)cc1,-1.4,-0.1,16.0,67.3*
O=C(Nc1ccc(Cl)cn1)c1ccccc1Cl,-3.8,0.2,5.7,-69.4
CC1(C)CC(=O)C2=C(C1)NC(=O)CC2c1ccc(F)cc1 (configuration not stated),1.2,-0.1,2.0,-3.9
O=C(NCC(c1cccs1)N1CCOCC1)c1ccc([N+](=O)[O-])o1 (configuration not stated),1.0,-0.1,3.2,54.8*
O=C1CCCN1c1ccc(NS(=O)(=O)c2ccc(F)cc2)cc1,-0.8,0.0,9.0,31.2
Cc1ccc(Nc2nc(Cl)nc(Nc3ccc(C)cc3C)n2)c(C)c1,-0.1,0.0,5.0,-1.2
CC(C)(C)c1ccc(S(=O)(=O)CC(O)CSc2nc(-c3cccs3)cc(-c3ccccc3)c2C#N)cc1 (configuration not stated),0.2,-0.1,-8.0,-3.4
CC(C)n1cnc2c(NCc3nc4ccccc4[nH]3)nc(Nc3ncccn3)nc21,-1.0,-0.1,-13.6,65.6*
CC1(C)Oc2ccc(C(=O)NC3CCCC3)cc2N(CC(=O)Nc2cccc(F)c2)C1=O,-0.7,0.3,8.1,-4.7
COc1ccc(/C=C2\C=C(c3ccccc3)N(c3ccc(C)cc3C)C2=O)cc1,0.0,0.6,26.6,45.4*
Cc1nc2ccccc2c2c1CC(C(C)(Cl)Br)O2 (configuration not stated),-0.1,0.1,-3.5,34.1*
CS(=O)(=O)Nc1cccc(-c2cnn3c(N4CCOCC4)ccnc23)c1,-1.6,2.0*,4.2,-1.1
CC(C)(C)c1ccc(C(=O)Nc2ccc3c(c2)CN(C(=O)c2ccco2)CC3)cc1,2.5,0.2,6.6,85.7*
SMILES,GPR151 activ,FBW7 act,MITF primary,TEAD-YAP inh
COc1ccc(/C=C(\C(=O)O)c2ccccc2)cc1,-0.8,0.0,13.7,6.0
CC(=O)c1cccc(-c2nc(NCc3nc4ccccc4[nH]3)c3ncn(-c4ccsc4)c3n2)c1,-1.0,1.6,7.1,68.7*
COCCCNC(=O)c1ccc2c(c1)NC(=O)CS2,-0.5,0.4,4.0,-1.1
CCOc1cc(C(=O)Nc2ccc3c(c2)C(=O)NC3=O)cc(OCC)c1OCC,-0.7,0.2,2.1,-3.6
O=C(N/N=C/c1c(O)ccc2ccccc12)c1cccnc1,-0.2,-0.3,70.3*,81.1*
COc1ccc(COC(=O)c2c(SC)nsc2SC)cc1,-1.9,-0.3,1.3,37.9*
O=C(NCc1ccccc1)c1ccnc(Nc2ccc(N3CCOCC3)cc2)c1,0.3,0.2,20.6,0.7
O=C(N/N=C/c1ccccc1)C1COc2ccccc2O1 (configuration not stated),2.7,-0.1,-0.3,37.3*
COc1ccccc1NC(=O)CN1CCN(c2nccn2-c2ccc(C)cc2)CC1,-1.0,-0.5,11.8,-1.9
CCOc1cc(/C=C2/C(=N)N3N=C(Cc4ccccc4)SC3=NC2=O)ccc1OCCOc1ccc(C)cc1,-1.4,0.2,12.5,14.7
O=C(Nc1ccc(F)cc1)c1ccc2c(c1)OCCO2,-7.3,-0.4,-1.1,58.9*
CC(=O)Nc1cccc(Nc2nc3ccccc3n3nnnc23)c1,-0.5,0.0,9.4,-13.6
COc1ccc(C(=O)N/N=C(\C)CC(=O)Nc2ccc(F)cc2)cc1,-0.4,0.3,15.5,-18.2
COC(=O)c1ccc(-c2cnn3c(N4CCC[C@H]4CO)ccnc23)cc1,1.6,0.3,-13.3,-56.1
c1ccc2[nH]c(CNc3nc(Nc4cnccn4)nc4c3ncn4-c3ccsc3)nc2c1,2.5,0.2,-11.3,70.6*
O=C(Nc1nc(-c2cccc([N+](=O)[O-])c2)cs1)c1cccs1,0.0,0.4,14.0,-8.5
COc1ccc(Br)c(C(=O)Nc2cc(C(=O)Nc3ccccc3F)ccc2N2CC3CC(C2)c2cccc(=O)n2C3)c1 (configuration not stated),0.8,-0.1,-1.0,-11.4
Cc1cccc(CN(c2cc(C)ccc2C)S(C)(=O)=O)c1,-0.2,-0.1,-7.9,-7.0
c1cncc(-c2nnc(SCc3nc4ccccc4[nH]3)o2)c1,-0.6,0.0,-6.4,44.0*
COc1ccc(CCNc2nc(Cl)ncc2C)cc1,1.0,0.1,12.7,42.2*
CCCCNC(=O)c1cc(-c2cccc(O)c2)on1,0.2,0.1,9.2,36.3*
COc1ccc2ccccc2c1/C=C1/SC(=S)NC1=O,-0.7,0.0,0.9,2.4
Cc1ccc(-n2ncc3c(=O)n(Cc4ccccn4)cnc32)cc1,-0.3,0.0,15.9,-5.5
CCc1ccc2oc(-c3ccc(C)c(N)c3)nc2c1,-6.6,0.2,15.0,43.1*
CS(=O)(=O)c1cc(-c2ccnc(Nc3ccc(-n4cnc(-c5ccccn5)n4)cc3)n2)cc(N2CCOCC2)c1,-1.6,0.4,-15.8,89.0*
Nc1nnc(SCc2ccc(Br)cc2)s1,-0.6,0.1,14.3,-3.9
O=C(Nc1nnc(N2CCCCC2)s1)Nc1ccccc1Br,0.4,-0.1,-1.6,-23.5
CSc1nsc(NC(=O)Cc2n[nH]c(=O)c3ccccc23)n1,-1.3,-0.2,-4.2,-4.0
COc1ccc(CCNc2nc(-c3cccs3)ncc2C)cc1,1.8,0.0,9.5,43.6*
CC(=O)Nc1ccc(CN2CCc3c([nH]c4ccccc34)C2c2ccccn2)s1 (configuration not stated),1.1,-0.2,3.3,34.1*
